PubChem BioAssay AID1053144 (Broad Institute, 2014)
Out of some 3,400 compounds screened, about 160 (4.7%) were called active.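 Rule for the calls: active = fitted curve reaches 30% activation at a concentration no higher than the top valid tested dose, luminescence rising; inconclusive = no clear call, values can overlap the other calls; inactive = signal moving opposite to the expected increase, plus the rest.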 Only a sample is shown. Measured potencies and affinities stand elsewhere.

test: TCF/LEF reporter activation in neural progenitors – cell-based, iPS-derived NPC, luciferase, Wnt3a, cherry-pick, dose response (AID 1053144); settings: Wnt3a EC25, 24 h; series mostly up to 26 µM;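 note: Wnt3a stimulus is conditioned medium from Wnt3a-transfected mouse L cells at 5% in well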

activation, inactive:
COC(=O)c1ccc(NC(=O)c2cccc(OC)c2)cc1, COc1ccc(NC(=O)c2cccc(OS(=O)(=O)N(C)C)c2)cc1, O=C(/C=C\c1ccco1)Oc1cccc2cccnc12, C(=N\Nc1nccc(-c2cccnc2)n1)/c1ccccc1, CC(C)(C)c1cc(C(=O)NNC(=O)c2ccc(C(F)(F)F)cc2)no1, CN(C)c1ccc(/C=C/c2ccncc2)cc1, COc1ccc(/C=C/C(=O)c2ccccn2)cc1, COc1c(OC(C)=O)ccc(/C=C/c2ccc3cccc(OC)c3n2)c1[N+](=O)[O-], CC(=O)Nc1ccc(-c2ccnc3c2CC(C)(C(=O)NC(C)C)O3)cc1 (stereo unspecified), Cc1ccc(NC(=O)CSc2nccn2Cc2ccco2)c(C)c1, Cn1c(CCNC(=O)c2ccco2)nc2cc(NC(=O)c3ccccc3)ccc21, CCC(=O)NCCc1nc2cc(NC(=O)c3ccc(Cl)cc3)ccc2n1C, Clc1ccccc1Nc1nc(-c2cccnc2)cs1, Nc1ccccc1-n1cccc1, Cc1ccc(S(=O)(=O)N2CCCC(C(=O)Nc3ccc(NC(=O)c4ccccn4)cc3)C2)cc1 (stereo unspecified), Oc1ccc(-c2csc(Nc3ncccn3)n2)c(O)c1, COc1ccc(-c2nc3n(c2C)Cc2ccccc2-3)cc1, Clc1ccc(-c2nc3n(n2)Cc2ccccc2-3)cc1, Cn1c(-c2ccc(F)c(F)c2)cc2onc(-c3ccccc3)c2c1=O, NC(=O)C1CCN(C(=O)c2cc3c(s2)CCCCC3)CC1, O=C(Nc1nc(-c2ccc3c(c2)OCCO3)cs1)C1CCCC1, O=C(Nc1nc(-c2nc3ccccc3s2)cs1)C1CC1, CC(C)(C)c1ccc(NC(=O)c2ccccc2)c([N+](=O)[O-])c1, O=C(Nc1ccc2c(c1)OCO2)Nc1ccccn1, Cc1ccc(CNC(=O)c2ccc(Cn3cc(-c4ccc(C)cc4)nc3-c3ccncc3)cc2)cc1, Nc1nc(-c2cc(-c3ccccc3)no2)cs1, Clc1ccc(-c2cc(-c3ccccc3)on2)cc1, Cc1ccc(OCC(=O)Nc2ccccc2F)cc1, COc1cccc(OCC(=O)Nc2ccccc2C(N)=O)c1, Cc1cc(C)c(C#N)c(N2CCSCC2)n1, O=C(Nc1ccccc1F)c1ccc2c(c1)OCO2, O=C(Nc1ncccc1O)c1ccc2ccccc2c1, Cc1nc(NC(=O)c2ccc3c(c2)OCCO3)ccc1Br, O=C(Nc1cccnc1)c1ccc(Oc2ccccc2)cc1, O=C(Nc1ccc(Cl)cc1Cl)c1ccc2c(c1)OCCO2, NC(=O)c1ccccc1NC(=O)c1ccc2c(c1)OCO2, COCCn1c(C)cc(C(=O)CSc2nc3ccccc3c(=O)n2Cc2ccco2)c1C, Nc1cc([N+](=O)[O-])ccc1OCc1ccccc1, O=C(Nc1cc2c(cc1Br)OCCCO2)c1ccccc1, C/C(=C\c1ccccc1)C(=O)NCCc1ccccc1, CN(CCO)C(=O)c1ccc(-c2nn(C)c(=O)c3ccccc23)cc1, O=C(Nc1cccc(F)c1)Nc1ccc2c(c1)CCC2, O=C(Nc1ccc2c(c1)CCC2)c1cccs1, O=C(CCNC(=O)c1ccc(Cl)cc1)NC1CCCCCC1, CCOc1cc(/C=N/NC(=O)CSc2nnc(C)s2)ccc1OCc1ccccc1Cl, O=c1c2ccccc2oc2cc(-c3ccc4cc[nH]c4c3)ccc12, O=c1oc(CCO)cc2ccc(-c3ccc4[nH]ccc4c3)cc12, CC1CCc2c(sc(/N=C/c3ccco3)c2C(N)=O)C1 (stereo unspecified), Fc1ccc2cc(-c3ccccc3F)ncc2c1, Cc1cc(NC(=O)c2ccc(OCC3CCCO3)cc2)ccc1Br (stereo unspecified), O=c1c2ccccc2nc2c3ccccc3c(NCc3ccccn3)nn12, O=C(CSc1nc2ccccc2c(=O)n1NC(=O)c1ccccc1)c1ccc(Cl)cc1, Cn1cccc1C(=O)OCC(=O)Nc1ccc2c(c1)OCCO2, Cc1ccccc1Cn1nnc(C(=O)Nc2ccc3c(c2)OCCO3)c1N, Fc1ccccc1-c1nc2ccccc2[nH]1, CCOC(=O)c1sc(=NC(=O)c2ccc(C)cc2)n(C)c1C, CCOC(=O)c1sc(=NC(=O)c2ccccc2)n(C)c1C, NC(=O)c1cc(Cl)ccc1OCC(=O)Nc1ccc2c(c1)OCO2, O=C(O)c1ccc(N/N=C/c2cccc3cccnc23)cc1, Oc1ccccc1/C=N/Nc1cccc2cccnc12, Cc1ccc(C(=O)Nc2cccc(C(=O)N3CCOCC3)c2)cc1, Cn1cccc1C(=O)OCC(=O)N1CCc2ccccc21, COC(=O)N=Nc1c(O)[nH]c2ccc(Br)cc12, O=C(N=Nc1c(O)[nH]c2ccc(Br)cc12)c1ccco1, O=C1CCN(Cc2ccccc2)C=C1c1ccc2ccccc2c1, CC(C)=CC(=O)Nc1ccc(Cl)cc1, O=C(NCCc1cccc(Cl)c1)c1ccc2c(c1)OCO2, COc1cccc(NC(=O)/C=C/c2ccco2)c1, O=C(/C=C/c1ccco1)Nc1cccnc1, Cc1ccc(-n2nc3ccc(NC(=O)/C=C/c4ccco4)cc3n2)cc1, O=C(/C=C/c1ccco1)Nc1cccnc1Cl, COc1cccc(-c2cc(C(=O)N3CCCCCC3)no2)c1, COc1ccc(-c2cc3nc4n(c(=O)c3s2)CCCCC4)cc1, O=C(COc1ccc(F)cc1Cl)NC1CCCCCC1, COc1ccc2c(c1)-c1nc(NC(=O)c3ccco3)sc1CC2, Cc1cccc(C(=O)O/N=C(\N)c2ccc(Cl)cc2)c1, N/C(=N\OC(=O)c1ccco1)c1ccccc1, COc1ccc(C(=O)O/N=C(\N)c2ccc(Br)cc2)cc1, COc1ccccc1C(=O)O/N=C(\N)c1ccccn1, N/C(=N\OC(=O)c1ccco1)c1cccnc1, COc1ccccc1C(=O)O/N=C(\N)c1ccccc1Cl
